Results taken from PubChem BioAssay.
Where “and” joins values, the source holds several entries; their conditions need not be identical. Equal values may be shown once. More than one record can exist for a structure, and the calls need not agree. Calls of active or inactive are those of the source. Unless noted, no rule for the calls is given here.

Key:
[1] = HepG2 liver cancer cell viability effects, profiling panel, resazurin fluorescence, 24 h, PK04 Diversity Set (AID 1172); conditions: higher = more signal; also: test concentration not given here
[2] = basal S. cerevisiae growth modulation, no modifier, primary screen, OD600, strain BY4716, 24 h, basal condition (AID 1173); conditions: OD600, 24 h, higher = more signal, called active from +8 up or from −8 down
[3] = MM1S myeloma cell viability, profiling panel, resazurin fluorescence, basal, 24 h, PK04 Diversity Set (AID 1174); conditions: higher = more signal, called active from +8 up or from −8 down;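 also: MM1S multiple myeloma cell line; test concentration not given here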
[4] = biological target: Dihydroorotate dehydrogenase (quinone), mitochondrial (Plasmodium falciparum (isolate 3D7)) (UniProt Q08210); experiment: PfDHODH enzyme inhibitors, primary screen, biochemical, C-terminal His tag, absorbance 600 nm (AID 1175); conditions: DCIP absorbance 600 nm, higher = more signal, called active from +8 up or from −8 down;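 also: recombinant parasite enzyme with a five histidine tag at its C terminus; test concentration not given here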
Chain of Dihydroorotate dehydrogenase (quinone), mitochondrial (Plasmodium falciparum (isolate 3D7)) (Q08210 whole entry, looked up): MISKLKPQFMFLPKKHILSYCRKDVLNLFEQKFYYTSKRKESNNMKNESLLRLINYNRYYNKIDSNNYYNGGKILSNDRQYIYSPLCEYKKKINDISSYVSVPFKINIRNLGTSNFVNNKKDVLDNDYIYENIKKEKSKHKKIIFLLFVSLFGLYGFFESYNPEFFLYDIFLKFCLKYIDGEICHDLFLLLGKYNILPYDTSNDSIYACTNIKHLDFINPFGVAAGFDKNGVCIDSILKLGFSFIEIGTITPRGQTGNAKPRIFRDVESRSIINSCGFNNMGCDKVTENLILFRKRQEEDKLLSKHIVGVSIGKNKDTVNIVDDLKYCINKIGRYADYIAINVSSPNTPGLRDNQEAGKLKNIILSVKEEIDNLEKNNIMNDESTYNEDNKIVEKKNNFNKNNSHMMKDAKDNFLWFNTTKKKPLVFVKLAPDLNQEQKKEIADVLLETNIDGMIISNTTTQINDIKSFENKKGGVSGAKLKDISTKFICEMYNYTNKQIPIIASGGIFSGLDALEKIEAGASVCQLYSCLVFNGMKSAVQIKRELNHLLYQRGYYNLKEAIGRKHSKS

[5] = P. aeruginosa biofilm formation inhibitors, primary screen, strain PAO1, LB-PBS medium, absorbance 600 nm (AID 1176); also: test concentration not given here; conditions: P. aeruginosa PAO1 growth/biofilm, A600, 12 h; higher = more signal
[6] = S. cerevisiae RM11-1a growth modifiers, primary screen, strain RM11-1a, OD600, basal, 24 h (AID 1177); conditions: OD600, 24 h, higher = more signal, called active from +8 up or from −8 down;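 also: cultures grown under basal conditions with no added stressor; test concentration not given here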
[7] = E. coli acrAB mutant growth effects, primary screen, E. coli filamentation inducers, strain DRC39, OD650, 24 h (AID 1178); conditions: higher = more signal, called active from +8 up or from −8 down;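 also: growth measured as culture turbidity by optical density at 650 nm; test concentration not given here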
[8] = E. coli acrAB mutant growth effects, primary screen, E. coli filamentation inducers, strain DRC39, OD650, 48 h (AID 1179);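 also: screen aims at cell division blockers that make cells filament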; conditions: E. coli DRC39 delta-acrAB growth, higher = more signal, called active from +8 up or from −8 down
[9] = RPMI8226 myeloma cell viability, profiling panel, resazurin fluorescence, basal, 24 h, PK04 Diversity Set (AID 1180); conditions: higher = more signal;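 also: RPMI8826 multiple myeloma cell line at 5000 cells per well; test concentration not given here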
[10] = biological target: E3 ubiquitin-protein ligase XIAP (Homo sapiens) (UniProt P98170); experiment: XIAP binders, primary screen, biophysical, small-molecule microarray, fluorescence 635 nm (AID 1181); conditions: small-molecule microarray binding, higher = more signal;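 also: score merges 667 nm emission and signal to noise over triplicate slides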
Chain of E3 ubiquitin-protein ligase XIAP (Homo sapiens) (P98170 whole entry, looked up): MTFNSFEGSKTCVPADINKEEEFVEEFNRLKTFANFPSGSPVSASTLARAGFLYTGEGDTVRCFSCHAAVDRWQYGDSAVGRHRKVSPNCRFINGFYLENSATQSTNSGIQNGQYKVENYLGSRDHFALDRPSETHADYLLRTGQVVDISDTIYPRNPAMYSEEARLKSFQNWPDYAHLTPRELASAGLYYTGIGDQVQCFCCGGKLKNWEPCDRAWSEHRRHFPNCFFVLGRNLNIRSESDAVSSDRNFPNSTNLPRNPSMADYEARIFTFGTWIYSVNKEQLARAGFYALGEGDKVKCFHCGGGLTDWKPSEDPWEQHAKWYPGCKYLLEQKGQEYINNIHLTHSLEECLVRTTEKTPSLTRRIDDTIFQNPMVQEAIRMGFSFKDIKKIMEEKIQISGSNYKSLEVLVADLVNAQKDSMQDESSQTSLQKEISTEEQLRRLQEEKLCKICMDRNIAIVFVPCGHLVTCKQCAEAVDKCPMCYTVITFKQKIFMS

| SMILES | z-score [1] | z-score [2] | z-score [3] | composite z-score [4] | z-score [5] | z-score [6] | z-score [7] | z-score [8] | z-score [9] | composite z-score [10] |
| --- | --- | --- | --- | --- | --- | --- | --- | --- | --- | --- |
| C=CCN(C(=O)C(c1cccs1)N(CCOCCO)C(=O)/C=C\C(=O)O)C(C)(C)C (stereo not given) | -0.403 and -0.304 | -0.655 (inactive) and -0.25 (inactive) | -0.102 (inactive) and 0.0032 (inactive) | -2.84 (inactive) and -0.333 (inactive) | -0.497 (inactive) | 0.432 (inactive) and 0.467 (inactive) | 1.15 (inactive) and 1.46 (inactive) | 1.61 (inactive) and 1.68 (inactive) | -0.0043 and -0.146 | 0.0428 and 0.704 |
| C=C[C@@H](OC)[C@H](O)c1ccc(O)c(F)c1 | 0.097 and -0.0575 | -8.11 (active) and -7.12 (inactive) | 0.0746 (inactive) and 0.161 (inactive) | 0.789 (inactive) and -1.04 (inactive) | 0.826 (inactive) and 0.143 (inactive) | 1.17 (inactive) and -1.07 (inactive) | 0.407 (inactive) and 0.707 (inactive) | 0.27 (inactive) and 0.965 (inactive) | -0.0761 and 0.295 | -0.195 and 0.0027 |
| Cc1ccc(S(=O)(=O)N[C@H]2COC(=O)[C@@H](C)COC(=O)[C@H](C)NC(=O)CC=C[C@H]2C)cc1 | 0.949 | -0.878 (inactive) | 0.799 (inactive) | -0.0791 (inactive) | -0.814 (inactive) | -0.233 (inactive) | 0.45 (inactive) | -0.166 (inactive) | 1.23 | -0.43 |
| C=CCN(CCCC)C(=O)C1N(c2c(Cl)cccc2CO)C(=O)C2C(C(=O)O)C3C=CC21O3 (stereo not given) | -0.757 and -0.248 | 0.187 (inactive) and -0.602 (inactive) | -1.9 (inactive) and -0.645 (inactive) | 0.82 (inactive) and -0.536 (inactive) | -0.261 (inactive) and 0.497 (inactive) | 0.561 (inactive) and 0.143 (inactive) | -0.964 (inactive) and 0.22 (inactive) | -0.881 (inactive) and -0.0006 (inactive) | -0.813 and -0.285 | -0.0599 and 0.425 |
| C=CCN(Cc1ccccc1)C(=O)C1N(CCCCCCO)C(=O)C2C(C(=O)O)C3C=CC21O3 (stereo not given) | -0.29 and 0.875 | -0.356 (inactive) and -0.726 (inactive) | -0.231 (inactive) and 0.723 (inactive) | -0.248 (inactive) and -1.43 (inactive) | 0.95 (inactive) and 0.441 (inactive) | -0.325 (inactive) and -0.784 (inactive) | 0.0108 (inactive) and 0.14 (inactive) | -0.187 (inactive) and -0.172 (inactive) | -0.615 and 0.439 | 0.0898 and -0.395 |
| COC(=O)C1=C(C)N(Cc2ccccc2)[C@]23O[C@](C(=O)OC)(C(=O)N2[C@@H]1c1ccccc1)[C@@H](c1ccccc1)[C@@H]3C(=O)c1ccccc1 | 1.07 and 0.475 | -1.84 (inactive) and -0.926 (inactive) | 0.876 (inactive) and 0.459 (inactive) | 0.78 (inactive) and 0.324 (inactive) | -0.0933 (inactive) | -1.37 (inactive) and -0.224 (inactive) | -0.603 (inactive) and 0.788 (inactive) | -0.263 (inactive) and 0.547 (inactive) | 0.56 and 0.48 | -0.209 and 0.0264 |
| CCOC(=O)c1ccc(NC(=O)O[C@H]2[C@H](OC(=O)Nc3ccccc3)[C@@H](OC(=O)Nc3ccccc3)[C@@H](OC)O[C@@H]2CO)cc1 | -1.97 and -1.75 | 2.09 (inactive) and 0.61 (inactive) | -2.14 (inactive) and -3.07 (inactive) | 0.146 (inactive) and 0.755 (inactive) | 1.94 (inactive) and 1.5 (inactive) | 2.51 (inactive) and 2.87 (inactive) | 0.028 (inactive) and 0.188 (inactive) | -0.343 (inactive) and -0.714 (inactive) | -1.82 and -1.87 | 0.39 and -0.146 |
| C[N+](C)(C)CCCCCCNC(=O)[C@H]1C[C@H]2C(=O)N[C@@H](CCCC[N+](C)(C)C)C(=O)N2[C@H]1c1ccc(O)cc1 | -0.0179 and -0.609 | -0.214 (inactive) and 0.205 (inactive) | -0.0993 (inactive) and -1.52 (inactive) | -1.01 (inactive) and -0.373 (inactive) | 2.63 (inactive) and 0.351 (inactive) | 0.281 (inactive) and 0.826 (inactive) | 0.0781 (inactive) and 0.75 (inactive) | -0.978 (inactive) and 1.03 (inactive) | -0.818 and -0.584 | -0.22 and -0.265 |
| C=C[C@H](OC)[C@@H](O)c1ccc(OCCO)cc1 | -0.843 and 0.501 | -0.43 (inactive) and -1.55 (inactive) | -0.887 (inactive) and 0.51 (inactive) | -0.0113 (inactive) and -0.134 (inactive) | 0.0123 (inactive) and 1.37 (inactive) | 0.952 (inactive) and -0.0987 (inactive) | -0.258 (inactive) and 1.78 (inactive) | -0.366 (inactive) and 1.8 (inactive) | -1.28 and 1.05 | -0.206 and -0.352 |
| CC(C)[Si]1(C(C)C)OCc2cc(C3CC3)nc(CCc3ccccc3)c21 | 0.983 and 1.3 | 1.04 (inactive) and 0.427 (inactive) | 0.905 (inactive) and 0.656 (inactive) | -0.092 (inactive) and -0.377 (inactive) | 0.338 (inactive) and 0.35 (inactive) | 0.534 (inactive) and 0.156 (inactive) | 0.428 (inactive) and -0.615 (inactive) | 0.26 (inactive) and -0.173 (inactive) | 0.635 and 0.355 | 0.321 and -0.305 |
| CC(CO)N1C(=O)[C@@H]2C3C(=O)OCCC=C[C@H]3OC23C=CCN(C(C)(C)C)C(=O)[C@@H]13 (stereo not given in full) | -0.0539 and 0.0517 | 1.97 (inactive) and -0.0328 (inactive) | -1.28 (inactive) and -0.719 (inactive) | -7.96 (inactive) and -3.06 (inactive) | -0.317 (inactive) and 0.329 (inactive) | 1.01 (inactive) and -1.12 (inactive) | -0.57 (inactive) and -0.149 (inactive) | -0.672 (inactive) and -0.246 (inactive) | -0.896 and -0.817 | -0.157 and 0.517 |
| C=CC[C@@H](O)c1ccc(O)c2ccccc12 | 0.202 and -0.349 | -17.2 (active) and -17.3 (active) | -2.06 (inactive) and -2.1 (inactive) | -2.37 (inactive) and -3.1 (inactive) | 1 (inactive) and 1.33 (inactive) | -0.508 (inactive) and 0.0761 (inactive) | 1.2 (inactive) and -0.0099 (inactive) | 0.635 (inactive) and -0.379 (inactive) | -0.947 and -1.55 | 0.205 and 0.0537 |
| C=CCN(Cc1ccccc1)C(=O)C1N(CCOCCO)C(=O)C2C(C(=O)O)C3C=CC21O3 (stereo not given) | 0.649 and -0.0686 | -1.56 (inactive) and 0.494 (inactive) | 1.22 (inactive) and -0.234 (inactive) | -3.5 (inactive) and -0.648 (inactive) | -0.18 (inactive) | -1.46 (inactive) and 0.356 (inactive) | 1.55 (inactive) and 0.0673 (inactive) | 1.05 (inactive) and -0.12 (inactive) | 0.795 and -0.418 | -0.02 and -0.291 |
| C=C[C@H](OC)[C@@H](O)c1ccc(O)c(F)c1 | -0.463 and 0.413 | -2.28 (inactive) and -3.3 (inactive) | -0.74 (inactive) and 0.169 (inactive) | -0.697 (inactive) and -0.991 (inactive) | 0.614 (inactive) and 0.45 (inactive) | -0.684 (inactive) and -0.0772 (inactive) | 0.136 (inactive) and 1.2 (inactive) | 0.0056 (inactive) and 1 (inactive) | -0.792 and 0.496 | -0.283 and -0.107 |
| C[C@@H]1CC[C@@H](C(=O)O)N[C@H]1c1ccc(-c2ccco2)cc1 | 0.443 | -0.319 (inactive) | 0.603 (inactive) | 0.268 (inactive) | -0.151 (inactive) | -0.0212 (inactive) | 0.127 (inactive) | -0.551 (inactive) | 0.285 | 0.012 |
| COC(=O)[C@H](C)NC(=O)CCC1CC(OC(=O)NCCc2ccc(F)cc2)CC2(CCCC(COC(=O)NCCCN3CCCC3=O)O2)O1 (stereo not given in full) | -0.704 | -0.343 (inactive) | 0.951 (inactive) | 0.322 (inactive) | -0.977 (inactive) | 0.492 (inactive) | -0.441 (inactive) | -0.367 (inactive) | 0.315 | -0.283 |
| COC(=O)c1c2oc(c1C(=O)OC)C(=O)N[C@@H](Cc1ccccc1)Cn1cc(nn1)C1(CCCCC1)NC(=O)N[C@H](CO)CC2 | 1.61 and 1.46 | -4.6 (inactive) and 0.628 (inactive) | 0.74 (inactive) and 2.29 (inactive) | 0.338 (inactive) and 0.282 (inactive) | 1.33 (inactive) and 0.997 (inactive) | -0.0882 (inactive) and -0.376 (inactive) | 1.89 (inactive) and 0.153 (inactive) | 1.56 (inactive) and 0.279 (inactive) | 0.688 and 2.64 | 0.065 and -0.0187 |
| CO[C@@H]1COC(=O)CC=C[C@H](C)COC(=O)[C@H](C)NC(=O)CC=C[C@H]1C | 0.496 | 0.699 (inactive) | 0.859 (inactive) | 1.09 (inactive) | -0.531 (inactive) | 1.25 (inactive) | 0.365 (inactive) | -0.896 (inactive) | 0.74 | -0.0936 |
| CO[C@@H]1COC(=O)CC=C[C@H](C)[C@@H](NS(=O)(=O)c2ccc(C)cc2)COC(=O)CC=C[C@@H]1C | 0.157 and 1.73 | -0.627 (inactive) and -0.634 (inactive) | 0.445 (inactive) and 0.542 (inactive) | -0.198 (inactive) and -0.555 (inactive) | -0.531 (inactive) and -0.479 (inactive) | 0.344 (inactive) and 0.104 (inactive) | 0.643 (inactive) and 0.426 (inactive) | 0.292 (inactive) and 0.187 (inactive) | -0.325 and 0.774 | -0.209 and -0.304 |
